# Data reported in PubChem BioAssay (NCI).
# About 83,000 compounds went through this panel and 20% of them were active in at least one assay; those are over-represented in the sample as a whole.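 Plates (96-well) were seeded with cells, treated with compound at one concentration, and incubated for 48 hours before percent growth was determined.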 Unmarked numbers belong to inactive results. Calls of active or inactive are those of the source. Rule for the calls: active = growth percent below 10; inactive = the rest.
# Legend:
# Assay in all cases: NCI-60 one-dose screen, 48 h (100 = growth as untreated, 0 = no growth, -100 = all killed)
# Details in all cases: 10 µM unless noted
# HCT-15 colon = test system: HCT-15 colon
# HT29 colon = test system: HT29 colon
# SNB-75 CNS = test system: SNB-75 CNS
# SNB-19 CNS = test system: SNB-19 CNS
# SK-MEL-5 melanoma = test system: SK-MEL-5 melanoma
# UACC-62 melanoma = test system: UACC-62 melanoma
# LOX IMVI melanoma = test system: LOX IMVI melanoma
# SK-MEL-28 melanoma = test system: SK-MEL-28 melanoma
# PC-3 prostate = test system: PC-3 prostate
# U251 CNS = test system: U251 CNS
Structure (SMILES),growth (HCT-15 colon),growth (HT29 colon),growth (SNB-75 CNS),growth (SNB-19 CNS),growth (SK-MEL-5 melanoma),growth (UACC-62 melanoma),growth (LOX IMVI melanoma),growth (SK-MEL-28 melanoma),growth (PC-3 prostate),growth (U251 CNS)
COc1cc(OC)c(NC(=O)n2ncc3cc(Nc4ncnc5ccccc45)ccc32)cc1Cl,93.8%,80.3%,118%,90.6%,94.3%,105%,102%,98.7%,–,–
Nc1nc2c(c3cnccc13)C(c1cccc(Br)c1)Cc1cnccc1-2 (stereo not drawn),7.06% (active),4.32% (active),18.9%,24%,-30.4% (active),21.8%,8.43% (active),49.4%,11.6%,–
N=C(N)c1ccc(-c2ccc(-c3ccc(Cl)cc3)s2)s1,-84.8% (active),-33.3% (active),-96.4% (active),-81.8% (active),2.66% (active),-31.2% (active),-89.4% (active),-87.8% (active),-91% (active),–
CCCCCSc1ccc2nc(NC(=O)OCCC)sc2c1,26.1%,15.9%,13.3%,40.9%,17.7%,31.1%,38.6%,70.9%,27.7%,–
N=C(N)c1ccc(-c2ccc(-c3cc(Cl)cc(Cl)c3)s2)cc1,-85.9% (active),-38% (active),-90.6% (active),-73.5% (active),-93.7% (active),-80.4% (active),-78.6% (active),-86.4% (active),-81.6% (active),–
Cc1ccc(C(=O)C(Br)C(Br)c2ccccc2)cc1 (stereo not drawn),80.3%,101%,82.9%,–,94.3%,94.7%,66.6%,101%,108%,82.7%
CCOC(=O)c1cc(C(=O)c2ccc(Br)cc2)n2cc(C)cc(C)c12,95.5%,82.3%,82.8%,87%,96.2%,89.3%,92.3%,98.5%,84.1%,–
O=c1c(N=Nc2nccs2)c(-c2ccccc2)[nH]n1-c1nc(-c2ccccc2)cs1,19.5%,32.2%,61%,24.4%,15.2%,–,44.3%,47.1%,32.8%,–
COc1ccc2c(c1)cn1c3ccc(O)cc3[nH]c(=O)c21,2.24% (active),-43.1% (active),–,21.7%,13%,39%,3.95% (active),27.9%,11%,10.5%
COc1cc2cn3c4ccc(O)cc4[nH]c(=O)c3c2cc1OC,23.3%,-70.2% (active),–,30.9%,-90.7% (active),-9.19% (active),0.607% (active),11.5%,66.4%,12%
O=c1c2c(c3ccccc3n1-c1ccccc1)NC(=S)NC2c1ccccc1 (stereo not drawn),97.1%,132%,–,99%,97.9%,96%,97.9%,116%,-47.1% (active),107%
CCCCN(CCC)CCCCCCCCCCN1CCCc2ccccc21,78.8%,21.8%,89%,–,–,–,67.8%,118%,45.8%,87.7%
CCN(CC)c1ccc2nc3ccc(N=Nc4ccc(O)cc4)cc3[n+](-c3ccccc3)c2c1,65.6%,28.9%,–,73.3%,46.3%,59.3%,36.5%,–,48.3%,44.1%
C=CCN(C)C,113%,113%,–,102%,108%,101%,99.8%,110%,105%,102%
Cc1ccc(C(=O)NN)cc1,102%,111%,94.5%,–,108%,–,96.5%,109%,–,–
COC(=O)c1cc(O)c2cc3c(cc2c1-c1cc(OC)c(OC)c(OC)c1)OCO3,23.6%,-9.35% (active),–,36.9%,3.09% (active),44.2%,29.7%,51.5%,–,42.3%
COc1cc(-c2nn(-c3ccc(NC(=O)Nc4cc(C(F)(F)F)cc(C(F)(F)F)c4)cc3)cc2-c2ccncc2)ccc1Cl,6.27% (active),-30.2% (active),–,26.7%,-71% (active),3.75% (active),-1.69% (active),5.41% (active),10.6%,7.85% (active)
Cc1cc2cn3c4ccc(O)cc4nc(N)c3c2cc1C,7.85% (active),-65.6% (active),–,29.1%,-62.4% (active),46.9%,27.4%,-4.38% (active),25.4%,-5.52% (active)
O=c1[nH]c(=S)[nH]c(O)c1/C=C1\C=Nc2ccccc21,56.2%,58.6%,71.8%,–,–,–,67%,96.8%,61.7%,24%
Nc1nc(-c2cccc(Br)c2)cc(-c2cc3ccccc3oc2=O)n1,106%,117%,–,109%,89.7%,101%,95.8%,126%,122%,106%
Cc1cc2cn3c4ccc(O)cc4[nH]c(=O)c3c2cc1C,3.8% (active),-67.6% (active),–,40.7%,-31.5% (active),49%,4.61% (active),–,37.5%,-44.1% (active)
CC(C)C(=O)c1ccc(Cl)s1,97.5%,120%,80.9%,–,92.8%,100%,91%,111%,103%,99.2%
CCC(C)(CC)c1ccc(O)c(C)c1,101%,104%,86.2%,–,104%,109%,97%,110%,98.9%,97.7%
Cc1c([C@H](C(Cl)Cl)[C@H](O)[C@H]2C[C@H](C)C(=O)O2)ccc2c1C(=O)[C@H]1[C@H]2C[C@@H](Br)[C@@]23O[C@@H](CO[C@H]2O)CC13C (stereo partly drawn),7.63% (active),13.1%,58.4%,–,–,26.6%,33.4%,47.6%,30.4%,14.4%
